Only some compounds are listed: those with a hit (about 5.7% of all), similar ones and a draw of the others.
B2AR arrestin: beta2AR (human) beta-arrestin recruitment activity. 330,000 tested, 0.02% active. Potency, µM (titrated, usually from 46.1 µM), inactives show at the top dose activation, most hits filed as activators. beta-arrestin recruitment to beta2AR, cell-based reporter. P07550;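 further: 0% = DMSO controls and full agonism = EC100 isoproterenol or metaproterenol; nearly all actives have a fitted effect of over 65% in size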
NPSR antag: blocks cAMP signaling of the human neuropeptide S receptor; Q6W5P4; CHO-NPSR cells, cAMP TR-FRET, antagonist mode; Potency, µM (doses to about 38.3 µM), for the others: at the top dose activity change, negative = inhibition, actives largely listed as inhibitors; 220,000 tested, 1% active; AID 1461; further: nearly all actives have a fitted effect of over 50% in size
Target sequence (Q6W5P4 whole entry, looked up): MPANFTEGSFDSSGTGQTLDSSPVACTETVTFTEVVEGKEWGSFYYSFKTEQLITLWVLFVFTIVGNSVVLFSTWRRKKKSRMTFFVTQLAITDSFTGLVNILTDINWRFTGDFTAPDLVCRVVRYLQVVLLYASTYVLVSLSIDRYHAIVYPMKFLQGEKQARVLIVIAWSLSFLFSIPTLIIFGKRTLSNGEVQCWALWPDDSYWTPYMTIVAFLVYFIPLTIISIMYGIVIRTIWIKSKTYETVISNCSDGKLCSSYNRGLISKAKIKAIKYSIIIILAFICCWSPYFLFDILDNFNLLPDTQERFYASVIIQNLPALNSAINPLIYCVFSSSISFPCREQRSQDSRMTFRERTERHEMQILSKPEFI
RORg inh: ROR gamma (mouse) transcription inhibition; P51450; AID 2551; Potency, µM (highest dose often 53.6 µM), for inactives: at the highest dose activity change, negative = inhibition, usual class: inhibitors; 310,000 tested, 5.4% active; Drosophila S2 Gal4-RORgamma UAS-luciferase reporter, 20 h; further: nearly all actives have a fitted effect of over 60% in size
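Stable Schneider cell line, Gal4 DNA-binding domain fused to ROR gamma, UAS-luciferase. Cmpd 1 hr RT → CuSO4 700 uM final → 20 hr RT → luciferase reagent 10 min → luminescence.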
VP16 counter: Gal4-VP16 reporter inhibition counter-screen; Drosophila S2 Gal4-VP16 UAS-luciferase, luminescence, 20 h; 310,000 tested, 3.5% active; Potency, µM (titrated, usually from 53.6 µM), inactives show at the top dose activity, negative = inhibition, usual class: inhibitors;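 further: Gal4-VP16 expression switched on by copper sulfate through the metallothionein promoter; nearly all actives have a fitted effect of over 50% in size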
Active calls of the source: *; ? = inconclusive; . = no result shown; [ ] = dose if it differs, or a comment. The call rests on the fitted dose curve; in most records, active means well fitted curve in the direction sought with a large enough effect; inconclusive means small, poorly fitted or top-dose-only effect, or another doubt; inactive means no such curve, though single readings can be large; an effect the other way counts as inactive or inconclusive. Unless noted, on the % scale 0 is the no-effect control and ±100 the full control effect; potency means the concentration at half of the fitted maximal effect.

SMILES	B2AR arrestin	NPSR antag	RORg inh	VP16 counter
CC1(C)CC(CCC(=O)NC(=S)Nc2ccccc2Cl)C(=O)O1 (stereo unspecified)	0%	-2%	18µM*	?
CCCOC(=O)c1ccc(Oc2c(-c3ccc(OC)cc3O)n[nH]c2C)cc1	0%	-23%[46.1 µM]	7.1µM*	?
COc1ccc(OC)c(NC(=O)CSc2ncnc3c2cnn3-c2ccccc2Cl)c1	0%	-13%[46.1 µM]	?	1.4µM*
CCn1c(CN2CCN(c3cccc(C)c3C)CC2)n[nH]c1=S	-1%	-16%	4µM*	7.1µM*
O=C(NC1CCCCCCC1)c1cc(COc2ccc3ncccc3c2)on1	0%	-26%	?	4µM*
CS(=O)(=O)Nc1cccc(-c2nc(NCc3cccs3)c3ccccc3n2)c1	.	.	?	-18%
O=C(Nc1ccc(N2CCOCC2)cc1)c1ccncc1	2%	-1%	21%	-13%
Cc1cnc(CNc2cc(-c3ccc(N(C)C)cc3)ncn2)cn1	.	.	-39%	-14%
Cc1ccc(N/N=C(\C#N)C(=O)c2ccsc2)cc1	1%	6%	?	14%
FC(F)(F)c1ccc(/C=N/n2c(C3CCCCC3)n[nH]c2=S)cc1	-1%	.	-39%	10µM*
CCn1c(=O)c(C(=O)NCCc2ccc(OC)c(OC)c2)c(O)c2ccccc21	0%	.	-16%	-3%
CCc1ccc(N2CC(C(=O)Nc3ccc4c(c3)OCCO4)CC2=O)cc1 (stereo unspecified)	2%	.	-1%	-5%
CC1CCCCN1C(=O)Cn1c(=O)oc2cc(S(=O)(=O)N3CCCC3)ccc21 (stereo unspecified)	1%	.	2.5µM*	-3%
O=C(NC(=S)N1CCCc2ccccc21)c1ccccc1	-1%	-8%[46.1 µM]	-31%	2%
COc1ccc(CCCc2n[nH]c(=S)o2)cc1	-1%	-16%	13µM*	5%[10 µM]
COc1ccc(/C=N/Nc2nnc(C)n2N)cc1OC	0%	20%	11µM*	?
COc1ccc(-c2cn3c(C)c(C(=O)Nc4ccncc4)sc3n2)cc1	-1%	?	-20%	13µM*
CC(C)C(C(=O)Nc1ccncc1)c1ccc(Cl)cc1 (stereo unspecified)	0%	.	13%	?
O=C(N/N=C/C=C/c1ccccc1)c1cc2c(ccc3ccccc32)o1	0%	-4%[46.1 µM]	7.1µM*	?
Cc1nnc(N2CCOCC2)c2nn(-c3ccccc3)c(C)c12	0%	2%	-7%	0%
O=C(/C=C/c1ccco1)NC(=S)Nc1ccccc1	7%	.	7.1µM*	3.2µM*
CCCCNc1nc(C)nc2c1nc(-c1ccccc1)n2CCCN(C)C	.	.	0%	-3%
S=C1NCCc2ccccc2C1c1ccccc1 (stereo unspecified)	0%	-16%[46.1 µM]	0.22µM*	0.16µM*
Cc1cccc(-c2nc(CS(=O)CC(=O)NCCc3ccc(Cl)cc3)c(C)o2)c1 (stereo unspecified)	0%	.	6%	2%
CC(=O)ON(C(C)=O)S(=O)(=O)c1ccc(Cl)cc1	.	.	-7%	-7%
SMILES	B2AR arrestin	NPSR antag	RORg inh	VP16 counter
CCC(C)NC(=O)CSc1nc2ccc(N3CCOCC3)cc2c(=O)n1CCc1ccccc1 (stereo unspecified)	0%	?	7.9µM*	?
CNNC(=S)NC1CC2CC1C1C=CCC21 (stereo unspecified)	-1%	-15%	?	10%
O=[N+]([O-])c1cc(C(F)(F)F)ccc1N1CCCNCC1	-1%	-9%	11%	-1%
CC(Cc1cccs1)NC(=S)Nc1ccccc1 (stereo unspecified)	0%	-18%	4.5µM*	7.1µM*
O=C(/C=C/c1cccnc1)c1ccc([N+](=O)[O-])cc1	0%	.	?	?
CCCCOc1ccc(/C=C/C2=CC(C)(C)NC(=S)N2)cc1OCC	12%	-8%	0.79µM*	1.8µM*
Cc1ccnc2nc(C(=O)Nc3nnc(-c4ccc(Cl)cc4)o3)nn12	0%	-5%	-2%	-3%
O=C(c1ccncc1)N1CCC[C@@]2(CCN(Cc3cc(C(F)(F)F)cc(C(F)(F)F)c3)C2)C1	.	.	20%	-3%
CC1=CN2C(=N)/C(=C/c3ccc(C)o3)C(=O)N=C2S1	0%	-24%	1.4µM*	10µM*
O=S1(=O)C2CC3C=CC2(O3)C(O)C(Cc2ccccc2)N1Cc1cccc(C(F)(F)F)c1 (stereo unspecified)	.	.	12%	-14%
Cc1ccc(C(=O)CCC(=O)Nc2ccccc2F)cc1	-1%	.	-33%	22%
O=C1NC(=S)N(c2cccc(Cl)c2)C12CCCCC2	0%	-15%	13µM*	?
CCOC(=O)C1CCN(C(=O)c2c(C)oc3c2C(=O)c2ccccc2C3=O)CC1	0%	6%	11µM*	?
Cc1cc(OCC(=O)N[C@@H](Cc2ccccc2)c2nc3ccccc3[nH]2)ccc1Cl	0%	-34%	20µM*	?
CC1CCN(c2nc3ccc(C(=O)N4CCN(Cc5ccc6c(c5)OCO6)CC4)cc3s2)CC1	0%	-18%[46.1 µM]	?	7.1µM*
O=C1NC(c2ccc(Cl)cc2)=COc2ccccc21	0%	5%	-15%	-2%
Cc1cc(NC(=O)c2c(Cl)c(C)nn2C)no1	.	-12%[46.1 µM]	-2%	17%
O=[N+]([O-])c1ccc(/C=N/N=C/c2ccc([N+](=O)[O-])o2)o1	0%	5µM*	1.1µM*	4.5µM*
CCNc1nc(SC(C(C)=O)C(C)=O)nc(N(C)C)n1	0%	4%[46.1 µM]	5µM*	-27%
Cc1ccc(-c2cc(-c3ccccc3)nc(Cl)n2)cc1	0%	-27%[46.1 µM]	13%	13%
O=C(NCc1ccncc1)C1CCCN1S(=O)(=O)c1ccc(Cl)cc1 (stereo unspecified)	-1%	.	0.63µM*	-14%
Cc1cnn(CCC(=O)NNC(=S)Nc2cccc(Cl)c2)c1	0%	-8%[46.1 µM]	0.35µM*	?
O=C(Nc1nnc(C(F)(F)F)s1)C1COc2ccccc2O1 (stereo unspecified)	0%	-2%[46.1 µM]	41%	-15%
S=c1[nH]nc(-c2ccc3ccccc3n2)n1Cc1ccccc1	0%	-24%	2.2µM*	5.6µM*
FC(F)(F)c1cccc(NC(=S)NNC(=S)Nc2ccc(Cl)cc2)c1	-1%	?	16%	-18%
SMILES	B2AR arrestin	NPSR antag	RORg inh	VP16 counter
CNC(=S)NCCC(c1ccccc1)c1ccccc1	0%	1%	7.1µM*	?
CSc1ccc(/C=C/c2ccc3cccc(O)c3n2)cc1	0%	8%	4.5µM*	?
S=C(N/N=C1\C2CN3CCN(C2)CC1(c1ccccc1)C3)Nc1ccccc1	-1%	-29%	5µM*	2.8µM*
CC(=O)c1ccc(NC(=O)COC(=O)c2nc(Cl)ccc2Cl)cc1	0%	2%	-8%	-15%
CCNc1sc(C(=O)c2cccs2)c(N)c1-c1nc2ccccc2s1	0%	?	?	7.9µM*
Cc1ccc(C)c(NC(=O)C(Sc2nnc(-c3cccs3)o2)c2ccccc2)c1 (stereo unspecified)	0%	-30%[46.1 µM]	?	?
FC(F)(F)c1cc(NC(=S)Nc2ccc3cc4ccccc4cc3c2)cc(C(F)(F)F)c1	.	.	19%	8%
O=C(CCl)N(c1ccccc1)c1c[nH]c2ccccc12	0%	-29%[46.1 µM]	14µM*	?
Oc1ccc(/C=N/NC(=S)N2CCOCC2)cc1	?	?	1.1µM*	?
Cc1ccc(C(=O)Nc2ncn[nH]2)cc1	0%	.	?	13µM*
O=C(NCc1ccco1)N1c2ccccc2Sc2ccccc21	1%	?	?	35µM*

From PubChem
